Source: PubChem (National Center for Advancing Translational Sciences (NCATS))
HCMV antiviral: qHTS Assay for inhibitors of the human cytomegalovirus (HCMV); HFF cells, HCMV-luciferase reporter, 72 h; stronger effect = lower value; activity change, negative = inhibition, % at 57.5 µM; 410,000 tested, 4.5% active; AID 1259415, 2018; in the data active = activity change below about -60%; inconclusive = no clear call, values can overlap the other calls; inactive = above about -39%
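Human foreskin fibroblasts infected with luciferase-reporter HCMV at MOI 1 PFU/cell, compounds at two doses. Luciferase measured 72 h post infection; normalized to buffer-only basal and Salinomycin (10uM) controls.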
Vaccinia Venus: qHTS for Stage-Specific Inhibitors of Vaccinia Orthopoxvirus: Venus Reporter Primary qHTS; AID 720580, 2013; Potency, µM (top dose mostly 36.5 µM), for inactives: top-dose activity change, negative = inhibition, actives largely listed as inhibitors; Vaccinia virus Venus reporter expression, fluorescence; 330,000 tested, 0.46% active; calls by dose curve; tested in A549 cells; note: potency is the fitted concentration of half-maximal effect; nearly all actives have a fitted effect of over 30% in size
HCV inh: qHTS Assay for Inhibitors of Hepatitis C Virus (HCV). Huh7.5.1 HCVcc-Cre infection, luciferase reporter, 44 h. Potency, µM (series often up to 41.8 µM), inactives show at the highest dose activity change, negative = inhibition, usual class: inhibitors. 340,000 tested, 3.4% active; note: potency is the fitted concentration of half-maximal effect
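Cells seeded at 1,000/well and cultured 4 h, then compounds added followed by HCVcc-Cre virus (~0.5 moi). After 44 h further culture, luciferase substrate was added, plates held 15 min at room temperature, and luminescence read for 15 sec.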
VACV mCherry inh: qHTS for Stage-Specific Inhibitors of Vaccinia Orthopoxvirus: mCherry Reporter Primary qHTS; 310,000 tested, 0.63% active; Potency, µM (top dose mostly 36.5 µM), without a hit: top-dose activity change, negative = inhibition, usual class: inhibitors; AID 720579, 2013; Vaccinia virus mCherry reporter infection, fluorescence; calls by dose curve; tested in A549 cells; note: potency is the fitted concentration of half-maximal effect; nearly all actives have a fitted effect of over 35% in size
FMDV inh: High Throughput Screening for Foot and Mouth Disease Virus Antivirals. FMDV antiviral cell-based qHTS. Potency, µM (titrated, usually from 57.9 µM), without a hit: at the highest dose activity change, negative = inhibition, hits mostly inhibitors. 410,000 tested, 1.2% active. AID 1159524, 2015; calls by dose curve; tested in HEK293T cells; note: read-out not given here; potency is the fitted concentration of half-maximal effect; nearly all actives have a fitted effect of over 45% in size
Giardia FBPA inh: qHTS Assay for Inhibitors of Fructose-1,6-bisphosphate Aldolase from Giardia Lamblia; purified Giardia FBPA; Potency, µM (highest dose often 59.6 µM), for the others: top-dose activity, negative = inhibition, hits mostly inhibitors; 290,000 tested, 0.71% active; AID 2451, 2010; note: potency is the fitted concentration of half-maximal effect; nearly all actives have a fitted effect of over 55% in size
Target sequence (A8B2U2 whole entry, looked up): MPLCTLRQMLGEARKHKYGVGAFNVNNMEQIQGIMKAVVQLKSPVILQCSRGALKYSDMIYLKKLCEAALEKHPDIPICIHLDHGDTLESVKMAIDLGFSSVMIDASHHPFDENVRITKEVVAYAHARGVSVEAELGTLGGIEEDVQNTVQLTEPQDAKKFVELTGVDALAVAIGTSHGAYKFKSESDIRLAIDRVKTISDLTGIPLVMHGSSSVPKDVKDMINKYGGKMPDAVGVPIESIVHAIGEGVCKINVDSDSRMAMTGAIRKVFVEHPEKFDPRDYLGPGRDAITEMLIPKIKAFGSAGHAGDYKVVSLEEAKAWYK
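Giardia FBPA (40 nM reagent) was preincubated 10 min at RT with compound (up to 57.5 uM final), then substrate plus GAPDH/TPI/NAD/arsenate coupling system with diaphorase/resazurin was added; resorufin fluorescence (525/598 nm) was read after 20 min.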
Numbers without * were called inactive; i = inactive; ? = inconclusive; . = no result given; + = active, no number; ! = a repeat was not active; [ ] = dose if it differs, or a comment. A selection: hits, their analogues and other compounds. The true share with any hit is near 7.5%. Unless noted, calls come from the whole dose curve; as a rule, active = well fitted curve in the direction sought with a large enough effect; inconclusive = small, poorly fitted or top-dose-only effect, or another doubt; inactive = no such curve, though single readings can be large; an effect the other way counts as inactive or inconclusive. % is set by controls: 0 for no effect and ±100 for the full control effect.

SMILES	HCMV antiviral	Vaccinia Venus	HCV inh	VACV mCherry inh	FMDV inh	Giardia FBPA inh
CCn1c(=O)c2c(nc3n2CCCN3CCc2ccc(OC)c(OC)c2)n(C)c1=O	29.5	-1.1%	-18.5%	-7.3%	?	-0.1%
CC1(C(=O)NCc2ccc(Cl)c(Cl)c2)Oc2cccnc2NC1=O (stereo not given)	?	-2.8%	-24.5%	-6.3%	?	2.7%
COc1cc(OC)cc(C(=O)NC(C(=O)NCCN(C)C)C23CC4CC(CC(C4)C2)C3)c1 (stereo not given)	18.1	.	10µM*	.	0.0%	1.4%
CCC(C)NC(=O)[C@H]1N2C(=O)c3ccccc3C2SC1(C)C (stereo not given in full)	51.2	.	7.6%	.	-16.7%	-6.0%
COc1ccc(NC(=S)Nc2cccc(S(=O)(=O)N3CCCCC3)c2)cc1	-63.9*	-3.0%	7.9%	-1.2%	-4.9%	-14.3%
CN(Cc1ccccc1)c1nc(N)c([N+](=O)[O-])c(Nc2cccc(F)c2)n1	43.7	.	11.2µM*	.	-19.6%	-4.6%
Cc1ccc(N2C(=O)/C(=C/N3CCN(C(=O)c4ccco4)CC3)C(=O)NC2=S)cc1C	-101.0*	-0.1%	-4.1%	.	-0.1%	-11.9%
Cc1cccc(NC(=O)CN2C(=O)C(c3ccccc3)=NC23CCC(C)CC3)c1 (stereo not given)	-61.1*	-12.7%	.	i	-27.5%	.
O=C(CCCCCn1c(=S)[nH]c2ccc(N3CCOCC3)cc2c1=O)NCc1ccc(Cl)cc1	-75.0*	1.4%	-19.3%	i	?	2.6%
CNC(=O)c1ccsc1NC(=O)c1ccc(S(=O)(=O)N2CCCc3ccccc32)cc1	-62.2*	?	10µM*	?	?	-6.1%
COc1cc(NCCCn2cnc3c(OC)ncnc32)cc(OC)c1OC	-3.9	-9.3%	.	-11.5%	-8.9%	.
CC(=O)NCCC(=O)Nc1sc2c(c1-c1nc3ccccc3[nH]1)CCCC2	-16.0	-22.7%	11.2µM*	-14.7%[1.46 µM]	10.7%	-9.2%
O=C(Nc1ccc(N2CCOCC2)cc1)Nc1ccc2nc(-c3ccco3)c(-c3ccco3)nc2c1	-60.4*	.	6.31µM*	.	0.0%	?
COc1cc(/C=C/C(=O)/C=C(O)/C=C/c2ccc(O)c(OC)c2)ccc1O	-67.4*	-10.9%	?	?	?	-8.1%
Cc1ccc(N=Cc2c(O)ccc3ccccc23)cc1F	-16.4	-23.0%	-9.8%	-8.5%	0.0%	?
CCCN(CC(=O)Nc1ccccc1C)C(=O)C1CCN(S(=O)(=O)c2ccc(C)c(C)c2)CC1	-61.4*	?	.	i	-16.0%	.
Cc1cc(C)cc(Oc2ccc(N)cc2)c1	32.4	-20.8%	2µM*	-9.1%	8.1%	0.6%
N=C(N)c1ccc(OCCCCCOc2ccc(C(=N)N)cc2)cc1 (tested in a mixture with another compound)	.	.	.	.	.	-0.7%
COc1cccc(NC(=S)N(CCCN2CCOCC2)Cc2cn(C)c3ccccc23)c1	-77.7*	-22.2%	?	-14.8%	2.0%	4.9%
CCOc1ccc(NC(=O)COC(=O)CC2CC3CCC2C3)cc1 (stereo not given)	90.1	.	20.5%	.	-17.3%	.
CCSc1nnc(SCC(=O)Nc2cc(C)on2)s1	-7.6	.	2.9%	.	-18.9%	.
CC1(C(=O)Nc2cnc3ccccc3c2)CCN1Cc1ccccc1Cl (stereo not given)	-76.5*	5.9%	.	-21.0%	0.0%	.
COc1ccc(N=Nc2ccc(O)c3ncccc23)cc1	+	.	?	.	1.8%	-2.4%
NC(=O)N=Nc1c(O)[nH]c2ccc([N+](=O)[O-])cc12	-19.6	.	5.4%	.	-12.6%	-0.3%
O=c1n(-c2ccccc2)c(=O)n(Cc2ccccn2)n1Cc1ccccn1	-24.3	-2.9%	19.3%	-11.0%	-14.2%	3.6%
SMILES	HCMV antiviral	Vaccinia Venus	HCV inh	VACV mCherry inh	FMDV inh	Giardia FBPA inh
O=C(CN1C(=O)C(c2ccc(F)cc2)=NC12CCCC2)Nc1ccc(F)cc1	-77.8*	-20.8%	2.51µM*	?	?	-1.8%
Cc1cccc(NC(=O)c2sc3nc4c(cc3c2N)CCCCCC4)c1C	-82.0*	?	.	-0.2%	-24.7%	.
O=C(Nc1ccc(Oc2ccccc2)cc1)C1CCCN(c2ncccn2)C1 (stereo not given)	-71.6*	-6.9%	21.5%	-5.8%	-5.3%	-5.2%
O=c1[nH][nH]c2c1[C@H](c1ccc(Cl)cc1)O[C@H](C1CCCC1)C2	-5.5	-11.3%	.	14.3%	-23.1%	.
O=C(NNC(=S)NCc1ccccc1)c1ccccc1OC(F)F	-38.8	-12.9%	23.6%	-23.8%	31.6%	17.4%
Cn1c(=O)n(Cc2ccc(F)cc2)c(=O)c2c1nc1n2CCCN1C1CCCCC1	-67.1*	-8.6%	11.7%	-13.9%	?	-0.3%
COc1cc2nc(SCC(=O)Nc3cccc(C)c3)n3nc(-c4ccccc4)nc3c2cc1OC	-26.4	-6.7%	.	-13.4%	-5.4%	.
COc1ccccc1C(=O)Nc1nc2cc3c(cc2s1)OCCO3	.	?	?	-6.9%	10.8%	0.3%
COc1ccc(S(=O)(=O)N2CCCCCC2)cc1C(=O)N(C)Cc1ccc(Cl)cc1Cl	-29.2	-3.8%	11.2µM*	?	0.0%	.
COc1ccccc1C(=O)Nc1nc2ccccc2[nH]1	-76.4*	-9.7%	-3.8%	-12.4%	1µM*	-9.3%
COc1cccc(NC(=O)Nc2cnccn2)c1	-69.3*	0.6%	-11.5%	?	68.7%	-4.9%
COc1cc(C2C(C#N)=C(N)Oc3c2ccc2ccccc32)ccc1OCC(=O)Nc1ccccc1C (stereo not given)	10.4	.	8.91µM*	.	-15.2%	-7.6%
O=C(CCl)NCCNC(=O)c1cc(OCC(F)(F)F)ccc1OCC(F)(F)F	-78.0*	2µM*	22.4µM*	2µM*	-12.7%	1.0%
Cc1ccc(Cl)cc1N1CCN(C(=O)C2CCN(c3nnc(-n4cccc4)s3)CC2)CC1	?	.	12.6µM*	.	?	4.8%
COc1ccc(-c2oc(NC(=O)c3ccc(C)cc3)c(C#N)c2-c2ccc(OC)cc2)cc1	8.8	-8.6%	-26.5%	i	2.3%	0.6%
Cc1ccccc1C1=NOC2CN(C(=O)COc3ccccc3)CC12 (stereo not given)	-22.7	.	.	.	.	.
Cc1ccn2c(=O)nc(SCC(=O)Nc3cc(C)on3)nc2c1	-6.3	-3.1%	-5.9%	i	-5.1%	.
Cc1cccc(NS(=O)(=O)c2ccc(C)c(C(=O)NC3CCN(Cc4ccccc4)CC3)c2)c1	?	.	?	.	-25.6%	.
O=C(O)C(Cc1ccnc2ccccc12)=NO	17.5	-0.8%	15.6%	i	-17.2%	.
CCN1CCN(/C=N/c2nc3c(s2)CCCC3)CC1	-68.9*	-7.1%	?	i	.	-1.8%
CCOC(=O)c1c(NC(=O)CN2CCCCC2)sc2c1CCC(C=O)=C2Cl	14.3	-3.5%	2.24µM*	-19.3%	?	3.9%
O=C(C1CCCN(S(=O)(=O)c2cccc3nsnc23)C1)N1CCc2ccccc2C1 (stereo not given)	-12.1	-15.8%	?	-22.6%	25.1µM*	-15.4%
